Experimental data: PubChem BioAssay (NCI)
The panel holds about 83,000 compounds, 20% with a hit somewhere; the sample as a whole holds those more often.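 Activity criterion: percent growth below 10, measured after cells in 96-well plates were exposed to a single compound concentration for 48 hours.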 Values without a mark were called inactive. Active and inactive are the calls of the source.

Tests used:
Test in all cases: NCI-60 one-dose screen, 48 h (100 = growth as untreated, 0 = no growth, -100 = all killed)
Conditions in all cases: 10 µM unless noted
NCI-H23 lung = system: NCI-H23 lung
NCI-H226 lung = system: NCI-H226 lung
NCI-H322M lung = system: NCI-H322M lung
HOP-62 NSCLC = system: HOP-62 NSCLC
NCI-H460 lung = system: NCI-H460 lung
HOP-92 NSCLC = system: HOP-92 NSCLC
NCI-H522 lung = system: NCI-H522 lung
A549/ATCC NSCLC = system: A549/ATCC NSCLC
786-0 renal = system: 786-0 renal
COLO 205 colon = system: COLO 205 colon
DU-145 prostate = system: DU-145 prostate
MALME-3M melanoma = system: MALME-3M melanoma
MDA-MB-231 breast = system: MDA-MB-231 breast
RXF 393 renal = system: RXF 393 renal
SF-295 CNS = system: SF-295 CNS
SF-539 CNS = system: SF-539 CNS
UACC-257 melanoma = system: UACC-257 melanoma
M14 melanoma = system: M14 melanoma
SF-268 CNS = system: SF-268 CNS
K-562 leukemia = system: K-562 leukemia

Structure (SMILES) | growth (NCI-H23 lung) | growth (NCI-H226 lung) | growth (NCI-H322M lung) | growth (HOP-62 NSCLC) | growth (NCI-H460 lung) | growth (HOP-92 NSCLC) | growth (NCI-H522 lung) | growth (A549/ATCC NSCLC) | growth (786-0 renal) | growth (COLO 205 colon) | growth (DU-145 prostate) | growth (MALME-3M melanoma) | growth (MDA-MB-231 breast) | growth (RXF 393 renal) | growth (SF-295 CNS) | growth (SF-539 CNS) | growth (UACC-257 melanoma) | growth (M14 melanoma) | growth (SF-268 CNS) | growth (K-562 leukemia)
O=c1[nH]c2ccc([N+](=O)[O-])cc2c(=O)o1 | 101% | 108% | 97.6% | 103% | 103% | 79.5% | 100% | 107% | 112% | 109% | 117% | 106% | 107% | 101% | 105% | 102% | 104% | 108% | – | –
Cc1c2cc(Cl)c3ccccc3c2c[n+]2ccccc12 | 47.8% | 43.5% | 31.3% | 12.3% | 55.7% | 75.4% | 17.1% | 40.5% | 16.1% | 56.1% | 78.3% | -16.2% (active) | 82.5% | – | 18.3% | 26.3% | – | 47.5% | -36.3% (active) | –
N/C(=N/N=C/c1ccncc1)N[N+](=O)[O-] | 99.5% | 99.2% | 99.5% | 89.3% | 112% | 115% | 101% | 98.3% | – | 102% | 108% | 96.2% | – | 121% | 99.5% | 94.3% | 102% | 104% | 102% | 90%
CC(C)OC(=O)[C@H](C)NP(=O)(Oc1ccccc1)C1CCCN(O)C1=O (stereo partly drawn) | 89.6% | 70.9% | 84.6% | 111% | 105% | 104% | 97.6% | 105% | 94.3% | – | 98.1% | 43.6% | 92.3% | 57.2% | 95.6% | 87.7% | 93.8% | 66.5% | 93.9% | 94.2%
CCOC(=O)[C@@H](C)C[C@H](Cc1ccccc1)NC(=O)c1csc([C@@H](C[C@H](C(C)C)N(C)C(=O)[C@@H](NC(=O)[C@H]2CCCCN2C)C(C)(C)C)OC(C)=O)n1 | 24.5% | 55.2% | 27.3% | 11.8% | 6.23% (active) | 28.5% | -40.3% (active) | 10.3% | 4.58% (active) | – | 2.47% (active) | 62.4% | -5.5% (active) | 23.8% | -8.4% (active) | -13.6% (active) | 41.7% | -14.6% (active) | 24.9% | 5.06% (active)
Cc1c(NS(=O)(=O)c2ccccc2)ccc([N+](=O)[O-])c1Cl | 58.6% | 62.7% | 102% | 95.1% | 67% | -9.14% (active) | 55.7% | 58.6% | 41.1% | – | 94% | 35.3% | 84.8% | 77% | 31% | 67.4% | 59.5% | 70.4% | 75.9% | 74.4%
COc1ccc(C(=O)c2sc3nc4c(cc3c2N)N2CCC4CC2)cc1OC | 92.5% | 65.2% | 107% | 72.9% | 103% | 6.56% (active) | 82.4% | 94.8% | 90.9% | – | 103% | 93% | 66.9% | 85.6% | 88.9% | – | 111% | 109% | 105% | 73.3%
CC1(C)CN1P(=O)(N1CC1(C)C)N1CC1(C)C (stereo not drawn) | 105% | 109% | 111% | 102% | 112% | 103% | 104% | 91% | 109% | – | 121% | 110% | 107% | 119% | 115% | 109% | 89.3% | 98.8% | 106% | 109%
CN1CCC(O)(c2ccc(F)cc2)C(C(=O)c2ccc(F)cc2)C1 (stereo not drawn) | 99.3% | 108% | 98.7% | 97.2% | 109% | 96.4% | 78.9% | 101% | 102% | – | 107% | 84.6% | 104% | 103% | 110% | 96.8% | 106% | 106% | 106% | 99.1%
CCCOC(=O)N[C@H]1CCc2c(Br)c(OC)c(OC)c(OC)c2-c2ccc(SC)c(=O)cc21 | 26.9% | 15.4% | 34.6% | 41.1% | -18.1% (active) | -3.98% (active) | 8.5% (active) | 18.2% | 1.42% (active) | – | -15.7% (active) | 38.4% | -13.4% (active) | 13.8% | 5.54% (active) | 0.697% (active) | 64.5% | -26.3% (active) | 17.8% | 10.1%
CS(=O)(=O)CCN1CC2CCCC(C2)C1 | 99.7% | 121% | 127% | 103% | 110% | 109% | 97.9% | 99.9% | 95.6% | – | 102% | 111% | 105% | 107% | 108% | 100% | 104% | 98.6% | 102% | 113%
Oc1c(CCl)cc(Cl)cc1CCl | 100% | 98.8% | 123% | 95.1% | 108% | 92.8% | 105% | 116% | 114% | – | 122% | 110% | 104% | 119% | 106% | 104% | 131% | 108% | 104% | 99.3%
COC(=O)[C@]12CCC(C)(C)C[C@H]1[C@H]1C(=O)C[C@@H]3[C@@]4(C)C[C@@]5(CC(C)(C)[C@@H]4CC[C@@]3(C)[C@]1(C)CC2)OO[C@@](C)(C(F)(F)F)O5 | 89% | 86.5% | 109% | 100% | 101% | 98.8% | 76.7% | 98% | 97.8% | – | 107% | 108% | 94.8% | 95.3% | 95.7% | 101% | 102% | 99.2% | 93.1% | 88.3%
COC(=O)[C@@H](C)C[C@H](Cc1ccc2ccccc2c1)NC(=O)c1csc([C@@H](C[C@H](C(C)C)N(C)C(=O)[C@@H](NC(=O)[C@H]2CCCCN2C)C(C)C)OC(C)=O)n1 | 41.7% | 80.2% | 68.6% | 64.7% | 24.2% | -5.09% (active) | 22.2% | 47.5% | 26.5% | – | 46.6% | 63.1% | 21.2% | 49.1% | 56.7% | 10.4% | 77% | 24.6% | 29.4% | 25.7%
Cc1cnc(/C=C/C(=O)O)cc1-c1cc2c(cc1C)C(C)(C)CCC2(C)C | 79.2% | 82.8% | 110% | 94.4% | 85.8% | 56.8% | 65.8% | 63.3% | 76.5% | – | 95.7% | 8.87% (active) | 80.9% | 93.7% | 86.1% | 84.3% | 38.3% | 77.1% | 77.6% | 109%
Nc1ccc(OCCNS(=O)(=O)c2cccc(S(=O)(=O)F)c2)c(Cl)c1 | 95.5% | 96.5% | 87.5% | 90% | 102% | 87.5% | 74.6% | 84.8% | 88.8% | 110% | – | 86.2% | 100% | – | 89.2% | 93.5% | 75.4% | 97.3% | 102% | 95.1%
